Measurements: PubChem BioAssay
Activity calls are given as the source filed them.

Columns and labels:
[1] = tested on: Plasmodium falciparum Sir2 (PF13_0152, Sir2A); test: pfSir2 binders on small-molecule microarrays, primary screen, biochemical, small-molecule microarray, 635 nm fluorescence (AID 1098); conditions: small-molecule microarray binding, fluorescence 635 nm; higher = more signal;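 further: score merges spot fluorescence intensity with its signal-to-noise ratio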
[2] = small-molecule microarray binders of probe aDKK1, primary screen, biochemical, biotinylated probe, 635/667 nm fluorescence (AID 1099); conditions: higher = more signal;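 further: score merges 667nm spot fluorescence with signal to noise across triplicate slides; reference of the scale not given here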
[3] = small-molecule microarray binders of probe aCHRDL2, primary screen, biochemical, biotinylated probe, 635/667 nm fluorescence (AID 1100); conditions: higher = more signal
[4] = splicing luciferase reporter signal modulators, primary screen, spliceosome inhibition project, cell-based, HEK293, splice +/- reporter (AID 1101); conditions: luminescence, 24 h, higher = more signal, called active from +8 up or from −8 down;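 further: HEK293 cells carrying a splicing-competent luciferase reporter gene; test concentration not given here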
[5] = target: Fibroblast growth factor 10 (Homo sapiens) (UniProt O15520); test: FGF10 binders on small-molecule microarrays, primary screen, biochemical, small-molecule microarray, 635 nm fluorescence (AID 1102); conditions: FGF10 binding, fluorescence 635 nm, higher = more signal
Chain of Fibroblast growth factor 10 (Homo sapiens) (O15520 whole entry, looked up): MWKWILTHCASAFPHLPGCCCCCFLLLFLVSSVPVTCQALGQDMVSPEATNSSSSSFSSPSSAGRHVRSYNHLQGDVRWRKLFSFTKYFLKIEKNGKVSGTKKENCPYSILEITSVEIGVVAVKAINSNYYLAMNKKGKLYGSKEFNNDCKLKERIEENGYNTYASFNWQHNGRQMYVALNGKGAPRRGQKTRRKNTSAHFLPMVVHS

[6] = tested on: glycogen synthase kinase-3 (GSK3A per assay name; protocol says GSK3B); test: GSK3 binders on small-molecule microarrays, primary screen, biochemical, small-molecule microarray, 635 nm fluorescence, GSK3A (AID 1103); conditions: small-molecule microarray binding, fluorescence 635 nm; higher = more signal; further: the record names both GSK3A and GSK3B
[7] = target: Epidermal growth factor receptor (Homo sapiens) (UniProt P00533); test: EGFR binders on small-molecule microarrays, primary screen, biochemical, small-molecule microarray, 635 nm fluorescence (AID 1104); conditions: EGFR binding, higher = more signal;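 further: score merges 667 nm emission intensity with spot signal to noise over triplicate slides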
Chain of Epidermal growth factor receptor (Homo sapiens) (P00533 whole entry, looked up): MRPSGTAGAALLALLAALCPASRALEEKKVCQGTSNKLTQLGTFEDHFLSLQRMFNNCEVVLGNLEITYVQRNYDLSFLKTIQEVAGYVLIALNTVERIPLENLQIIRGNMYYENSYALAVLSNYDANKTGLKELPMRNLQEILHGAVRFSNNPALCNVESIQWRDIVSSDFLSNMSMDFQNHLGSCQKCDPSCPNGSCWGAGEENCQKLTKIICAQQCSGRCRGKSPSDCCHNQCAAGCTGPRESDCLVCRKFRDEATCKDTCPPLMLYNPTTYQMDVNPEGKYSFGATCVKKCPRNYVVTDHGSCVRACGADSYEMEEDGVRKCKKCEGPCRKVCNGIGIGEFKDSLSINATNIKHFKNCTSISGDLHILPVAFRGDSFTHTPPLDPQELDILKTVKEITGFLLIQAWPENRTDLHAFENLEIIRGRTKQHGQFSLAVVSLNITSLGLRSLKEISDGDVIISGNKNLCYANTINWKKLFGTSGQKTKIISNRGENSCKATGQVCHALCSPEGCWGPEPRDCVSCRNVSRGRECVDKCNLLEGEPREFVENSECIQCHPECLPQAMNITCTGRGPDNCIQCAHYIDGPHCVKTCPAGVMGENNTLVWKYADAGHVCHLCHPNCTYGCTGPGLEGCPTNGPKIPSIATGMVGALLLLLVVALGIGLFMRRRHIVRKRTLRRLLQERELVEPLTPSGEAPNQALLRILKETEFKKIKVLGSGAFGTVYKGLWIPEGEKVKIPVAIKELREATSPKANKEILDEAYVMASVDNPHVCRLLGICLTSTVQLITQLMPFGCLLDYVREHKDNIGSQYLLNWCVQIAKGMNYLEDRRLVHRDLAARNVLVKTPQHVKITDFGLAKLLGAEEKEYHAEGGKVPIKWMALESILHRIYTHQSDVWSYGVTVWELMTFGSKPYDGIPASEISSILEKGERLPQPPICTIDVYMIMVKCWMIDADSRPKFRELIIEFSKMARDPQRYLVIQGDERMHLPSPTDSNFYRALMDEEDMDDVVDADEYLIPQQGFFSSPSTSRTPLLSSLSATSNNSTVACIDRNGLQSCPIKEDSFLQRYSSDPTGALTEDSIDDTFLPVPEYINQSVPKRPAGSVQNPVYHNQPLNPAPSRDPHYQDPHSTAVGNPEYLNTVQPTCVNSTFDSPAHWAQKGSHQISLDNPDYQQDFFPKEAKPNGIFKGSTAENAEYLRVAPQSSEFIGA

[8] = target: Follistatin-related protein 3 (Homo sapiens) (UniProt O95633); test: FSTL3 binders on small-molecule microarrays, primary screen, biochemical, small-molecule microarray, 635 nm fluorescence (AID 1105); conditions: FSTL3 binding, higher = more signal;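 further: score merges emission near 667 nm and signal to noise per printed spot across three slides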
Chain of Follistatin-related protein 3 (Homo sapiens) (O95633 whole entry, looked up): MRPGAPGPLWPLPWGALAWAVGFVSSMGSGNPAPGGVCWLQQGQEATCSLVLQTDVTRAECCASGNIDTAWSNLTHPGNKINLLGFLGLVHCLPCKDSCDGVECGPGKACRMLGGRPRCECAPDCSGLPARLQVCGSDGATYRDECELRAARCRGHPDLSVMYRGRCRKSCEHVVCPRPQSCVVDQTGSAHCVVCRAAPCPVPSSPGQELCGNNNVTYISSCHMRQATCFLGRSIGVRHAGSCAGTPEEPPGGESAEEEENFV

[9] = target: Dickkopf-related protein 1 (Homo sapiens) (UniProt O94907); test: DKK1 binders on small-molecule microarrays, primary screen, biochemical, small-molecule microarray, 635 nm fluorescence scan (AID 1106); conditions: DKK1 binding, higher = more signal;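 further: score merges emission near 667 nm with signal to noise over three replicate slides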
Chain of Dickkopf-related protein 1 (Homo sapiens) (O94907 whole entry, looked up): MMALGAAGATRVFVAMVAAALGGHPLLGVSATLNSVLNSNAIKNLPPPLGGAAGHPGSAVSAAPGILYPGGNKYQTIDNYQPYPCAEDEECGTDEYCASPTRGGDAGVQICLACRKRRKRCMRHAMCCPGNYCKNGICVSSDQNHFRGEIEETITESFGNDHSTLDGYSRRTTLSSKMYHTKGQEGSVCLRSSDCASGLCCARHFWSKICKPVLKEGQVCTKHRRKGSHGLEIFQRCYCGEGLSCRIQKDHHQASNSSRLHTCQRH

[10] = tested on: Inhibin beta A chain (activin A); test: INHBA (activin A) binders on microarrays, primary screen, biochemical, small-molecule microarray, 635 nm fluorescence scan (AID 1107); conditions: small-molecule microarray binding, higher = more signal;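 further: mouse activin A protein probed at 4.33 µg/mL on printed slides; score merges bound-protein fluorescence near 667 nm with spot signal-to-noise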

Row | SMILES | composite z-score [1] | composite z-score [2] | composite z-score [3] | z-score [4] | composite z-score [5] | composite z-score [6] | composite z-score [7] | composite z-score [8] | composite z-score [9] | composite z-score [10]
1 | O=C(CS)NCCCCCCNC(=O)[C@@H]1C[C@@H]2C(=O)N3CCC[C@H]3C(=O)N2[C@@H]1c1cccc(OCCO)c1 | 1.62 | 0.0302 | 0.396 | -1.77 (inactive) | 0.964 | 0.896 | 0.559 | 0.704 | 0.426 | 0.653
2 | COc1ccc([Si](C)(C)[C@@H]2[C@@H](CCO)O[C@]3(C(=O)N(Cc4cccc(N5C(=O)c6ccccc6Oc6ccccc65)c4)c4ccccc43)[C@H]2C)cc1 | 0.307 | 0.0163 | 0.444 | -1.19 (inactive) | -0.502 | -0.735 | -0.717 | -0.491 | -0.812 | 0.233
3 | C[C@@H]1ON(c2ccc(C(=O)OC(C)(C)C)cc2)[C@H](c2ccc(Br)cc2)[C@H]1C(=O)N1C(=O)OC[C@H]1Cc1ccccc1 | 0.992 | -0.0749 | -0.17 | -0.65 (inactive) | 1.17 | 1.31 | 0.701 | 1.21 | 1.11 | -0.109
4 | C=CCOC(=O)[C@H]1[C@@H]2C(=O)O[C@@H](c3ccccc3)[C@@H](c3ccccc3)N2[C@@H](c2ccc(OCCOC(=O)[C@H]3C[C@H]4C(=O)N[C@@H](CCCC[N+](C)(C)C)C(=O)N4[C@H]3c3cccc(OCCO)c3)cc2)[C@]12C(=O)Nc1ccc(I)cc12 | 1.1 | -0.179 | -0.0243 | 0.997 (inactive) | 0.809 | 0.701 | 0.335 | 0.376 | 0.763 | 0.111
5 | [N-]=[N+]=NCc1ccccc1[C@H]1OC(c2ccc(OCCCO)cc2)=N[C@@]1(CCS(=O)(=O)c1ccccc1)C(N)=O | 1.37 | 0.605 | 1.07 | -0.503 (inactive) | 1.5 | 1.1 | -0.216 | 0.441 | -0.0333 | 1.29
6 | COC(=O)[C@@]1(Cc2ccc(F)cc2)[C@H]2c3cc(C(=O)N4CCCC4)n(CCc4c[nH]c5ccc(OC)cc45)c3C[C@H]2CN1C(=O)c1ccccc1 | 1.03 | 1.6 | 1.01 | -3.28 (inactive) | 1.53 | 1.18 | 0.763 | 0.735 | 0.0605 | 1.06
7 | CCOC(=O)C1=C[C@@H](c2ccccc2)N(S(=O)(=O)c2ccc(C)cc2)[C@H]1c1cccc(Cl)c1 | 0.937 | 1.09 | 1.17 | -0.355 (inactive) | 0.839 | 1.27 | 0.448 | 1.17 | -0.0943 | -0.249
8 | NC(=O)NCC#Cc1ccc2c(c1)[C@]1(C(=O)N2)[C@H](c2ccc(O)cc2)N2[C@H](c3ccccc3)[C@H](c3ccccc3)OC(=O)[C@H]2[C@@H]1C(=O)Nc1nc2ccccc2s1 | 0.836 | 0.645 | 0.985 | 1.11 (inactive) | 1.25 | 0.0394 | 0.581 | 1.05 | 0.666 | 1.17
9 | CN1C(=O)[C@@]2(CCS(=O)(=O)c3ccccc3)N=C(c3ccc(OCCCO)cc3)O[C@H]2c2ccccc21 | 1.12 | 0.0859 | 0.861 | -1.06 (inactive) | 0.939 | 1.32 | 0.364 | 1.05 | 0.172 | 0.615
10 | CCOC(=O)C1=CC[C@@H](c2cc(Cl)ccc2Cl)N(S(=O)(=O)c2ccc(C)cc2)[C@H]1c1ccc(OC)cc1 | 0.391 | 0.987 | 1.13 | -0.381 (inactive) | 0.462 | -0.239 | -0.36 | -0.0732 | -0.295 | 1.56
11 | CC(C)(C)OC(=O)CC[C@]1(C(=O)NCCN2CCOCC2)N=C(c2ccc(OCCCO)cc2)O[C@H]1c1ccccc1 | 1 | 0.214 | 0.93 | 0.66 (inactive) | -0.426 | -1.04 | -0.174 | -0.713 | -1.02 | 0.992
12 | O=C1c2ccccc2[C@](Cc2ccccc2I)(C(=O)NCc2ccccc2)[C@H](c2ccc(CO)cc2)N1C1CCCCC1 | 0.851 | 0.969 | 0.357 | -0.216 (inactive) | 1.37 | 1.08 | 0.228 | 1.08 | 0.837 | 0.958
13 | C=C(/C(=C/C[C@@H](OC(=O)c1ccncc1)c1ccc(OCCO)cc1)c1cc(C(=O)OC)ccc1OC)C(C)C | 0.596 | -0.354 | -0.338 | -0.432 (inactive) | 0.426 | 0.284 | 0.325 | 0.609 | -0.0107 | 0.309
14 | CCCC[C@@H]1C[C@H]1[C@@H](NC(=O)c1cccnc1)c1ccc(-c2ccccc2)cc1 | 0.0651 | -0.161 | 0.993 | -4.22 (inactive) | -1.19 | -1.2 | -1.46 | -1.01 | -1.44 | 0.936
15 | CCOC(=O)C[C@H]1[C@H](OC(=O)c2ccc(-c3ccccc3)cc2)[C@@H](NC(=O)C2CCCCC2)c2cc(OCCCO)ccc2N1C(=O)c1ccccc1 | 0.3 | -0.141 | -0.464 | -0.0213 (inactive) | 0.616 | 0.258 | 0.0979 | 0.584 | 0.237 | 0.117
16 | Cc1ccc(F)cc1S(=O)(=O)N[C@@H]1CCN(Cc2ccc(OC(C)C)cc2)C1 | -0.38 | -0.428 | -0.272 | 2.97 (inactive) | -0.514 | -0.654 | -0.662 | -0.746 | 0.183 | 0.834

Row | SMILES | composite z-score [1] | composite z-score [2] | composite z-score [3] | z-score [4] | composite z-score [5] | composite z-score [6] | composite z-score [7] | composite z-score [8] | composite z-score [9] | composite z-score [10]
17 | CC(C)N1CC=CC23O[C@@H]4C=CCOC(=O)[C@@H]4[C@H]2C(=O)N(C(C)CO)[C@@H]3C1=O (stereo not given in full) | 0.776 | -0.162 | 0.559 | 0.408 (inactive) | -0.724 | -1.99 | -1.29 | -0.93 | -1.21 | -0.116
18 | CC(C)(C)OC(=O)CC[C@@]1(C(=O)O)N=C(c2ccc(OCCCO)cc2)O[C@@H]1c1ccccc1 | 0.492 | 0.325 | 0.824 | -0.176 (inactive) | -0.0905 | -0.126 | -0.566 | -0.294 | -0.646 | 0.253
19 | CC=CC(O)C1C=CC2C(=O)N(c3ccccc3)C(=O)C2N1Nc1ccccc1 (stereo not given) | 1.37 | 0.864 | 0.882 | -0.0227 (inactive) | 1.11 | 1.29 | 0.247 | 1.36 | 0.239 | 0.871
20 | C[N+](C)(C)CCCC[C@@H]1NC(=O)[C@@H]2C[C@H](C(=O)O)[C@H](c3ccc(O)cc3)N2C1=O | -0.72 | 0.0476 | 0.937 | 0.116 (inactive) | -1.57 | -1.32 | -1.04 | 0.0994 | -0.0081 | 0.614
21 | COCCCNC(=O)[C@@H]1c2ccccc2C(=O)N(Cc2ccccc2C(F)(F)F)[C@H]1c1ccc(CO)cc1 | 1.58 | 0.484 | 0.879 | 0.354 (inactive) | -0.0537 | 0.575 | -0.222 | -0.582 | -0.595 | 0.923
22 | COCCCNC(=O)[C@]1(Cc2ccccc2CN=[N+]=[N-])N=C(c2ccc(OCCCO)cc2)O[C@@H]1c1ccccc1 | 0.465 | 0.383 | 0.775 | -0.697 (inactive) | 0.573 | 0.778 | -0.251 | 0.317 | -0.817 | 0.493
23 | [N-]=[N+]=NCc1ccccc1C[C@@]1(C(=O)NCCN2CCOCC2)N=C(c2ccc(OCCCO)cc2)O[C@@H]1c1ccccc1N=[N+]=[N-] | 1.15 | 0.75 | 0.45 | -1.7 (inactive) | 0.778 | 1.08 | 0.283 | 0.325 | -0.194 | 0.822
24 | CO[C@H]1O[C@H](CO)[C@@H](OC(=O)Nc2ccc(Oc3ccccc3)cc2)[C@H](OC(=O)Nc2ccccc2-c2ccccc2)[C@@H]1OC(=O)Nc1ccccc1-c1ccccc1 | 1.31 | 0.686 | 0.609 | -1.52 (inactive) | 0.959 | 1.15 | 0.223 | 0.787 | 0.338 | 0.586
25 | COCCCNC(=O)[C@@]1(Sc2ccc(C)cc2)CC(=O)N(Cc2cc(C(F)(F)F)cc(C(F)(F)F)c2)[C@@H]1c1ccc(CO)cc1 | 1.08 | -0.0248 | -0.0087 | 0.261 (inactive) | 0.327 | -0.257 | -0.107 | 1.01 | 0.585 | 0.612
26 | O=C1OCC=C[C@H]2OC34C=CCN(c5ccc(Cl)cc5)C(=O)[C@H]3N(CCCCCO)C(=O)[C@@H]4[C@@H]12 (stereo not given in full) | 0.311 | -0.204 | 0.822 | -0.784 (inactive) | -1.23 | -1.26 | -1.44 | -1.51 | -1.22 | -0.262
27 | C[C@H]1C2=C3C(CC[C@H]4C(OCc5ccc(F)cc5C(F)(F)F)OC[C@](C)([C@@H]34)N(C(=O)OC(C)(C)C)C2)C2COC(=O)OCC21 (stereo not given in full) | 0.0559 | 0.457 | 1.28 | -0.848 (inactive) | 0.0151 | 0.987 | 0.0472 | 0.768 | -0.648 | 0.572
28 | [N-]=[N+]=NCc1ccccc1C[C@@]1(C(=O)N2CCCCC2)N=C(c2ccc(OCCCO)cc2)O[C@@H]1c1ccccc1N=[N+]=[N-] | 0.679 | 0.885 | 0.689 | -0.428 (inactive) | 0.128 | 0.293 | 0.13 | -0.16 | -0.276 | 1.19
29 | CCC[C@@H]1C[C@@]1(CCC)[C@@H](NP(=O)(c1ccccc1)c1ccccc1)c1ccc(Cl)cc1 | 0.219 | 0.0536 | 0.292 | -2.26 (inactive) | -0.489 | -0.965 | -0.537 | -0.366 | 0.102 | 1.18
30 | COc1cc2c(cc1OC)CN(C(=O)[C@@H]1[C@H]3C(=O)O[C@H](c4ccccc4)[C@H](c4ccccc4)N3[C@H](c3ccccc3OCCO)[C@@]13C(=O)Nc1ccc(C#CC4(O)CCCCCC4)cc13)CC2 | 1.1 | 0.159 | 0.0184 | 0.582 (inactive) | 0.366 | 1.13 | 0.368 | 0.511 | 0.383 | 0.275
31 | CCCCN1CC=CC23O[C@@H]4/C=C\CCC(C)OC(=O)C4[C@H]2C(=O)N(CCCCCCO)[C@@H]3C1=O (stereo not given in full) | 0.906 | -0.264 | 0.402 | 0.142 (inactive) | 0.107 | -0.782 | -0.63 | -1.04 | -0.842 | 0.703
32 | Cc1ccc(S[C@]2(C(=O)NC(C)C)CC(=O)N(Cc3ccccc3C(F)(F)F)[C@@H]2c2ccc(CO)cc2I)cc1 | 1.29 | 0.386 | 1.09 | -1.42 (inactive) | -1.41 | -1.1 | -1.64 | -1.29 | -1.7 | 0.889
